This is an account of results in PubChem BioAssay (EPA / NIEHS).

The target in experiment [1] is human LYN Proto-Oncogene, Src family Tyrosine Kinase (LynA), LYN (gene 4067) (UniProt P07948). Put plainly: NVS_ENZ_hLynA: NovaScreen (NVS) Enzymatic Assay for human LYN Proto-Oncogene, Src family Tyrosine Kinase (LynA) (AID 2283173). Summed up: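 Recombinant kinase with fluorescent substrate; product separated from substrate by electrophoretic mobility shift and read 1 h after dosing. Duplicate screen at 25 uM, then concentration-response up to 50 uM; activity scored as signal loss against DMSO.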
Sequence of human LYN Proto-Oncogene, Src family Tyrosine Kinase (LynA), LYN (gene 4067) (P07948 whole entry, looked up): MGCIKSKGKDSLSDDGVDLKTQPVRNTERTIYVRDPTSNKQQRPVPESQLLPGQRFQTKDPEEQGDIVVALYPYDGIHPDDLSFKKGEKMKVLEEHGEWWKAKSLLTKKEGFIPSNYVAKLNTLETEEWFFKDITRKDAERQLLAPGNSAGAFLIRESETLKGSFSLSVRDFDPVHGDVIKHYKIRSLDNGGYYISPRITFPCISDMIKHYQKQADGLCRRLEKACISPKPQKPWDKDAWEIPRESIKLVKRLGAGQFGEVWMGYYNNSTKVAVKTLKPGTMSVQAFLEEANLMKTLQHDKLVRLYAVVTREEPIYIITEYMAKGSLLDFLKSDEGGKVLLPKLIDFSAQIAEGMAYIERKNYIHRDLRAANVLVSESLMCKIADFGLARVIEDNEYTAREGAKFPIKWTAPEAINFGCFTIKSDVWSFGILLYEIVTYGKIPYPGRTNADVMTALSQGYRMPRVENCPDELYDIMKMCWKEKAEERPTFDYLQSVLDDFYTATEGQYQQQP

Experiment [2] deals with human Matrix Metalloproteinase-3 (MMP3), MMP3 (gene 4314) (UniProt P08254). Put plainly: NVS_ENZ_hMMP3: NovaScreen (NVS) Enzymatic Assay for human Matrix Metalloproteinase-3 (MMP3) (AID 2283185). A digest of the protocol:
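Cell-free recombinant human MMP3 activity, fluorescence intensity read 1 h after dosing. Primary screen duplicate at 25 uM, actives retested in concentration series; loss of signal vs DMSO baseline.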

Experiment [3] addresses Glycogen synthase kinase-3 beta (Homo sapiens) (UniProt P49841). Briefly: NVS_ENZ_hGSK3b: NovaScreen (NVS) Enzymatic Assay for human Glycogen Synthase Kinase-3 beta (GSK3b) (AID 2283165). A digest of the protocol:
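Recombinant enzyme with specific fluorescent substrate, 1 h, product separated by electrophoretic mobility shift. Primary duplicate screen at 25 uM; actives (e.g. 30% inhibition) followed in singleton concentration-response to 50 uM. Signal loss fitted versus DMSO.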

For experiment [4], the target named is human c-Jun N-terminal Kinases (JNK2), MAPK9 (gene 5601) (UniProt P45984). Put plainly: NVS_ENZ_hJNK2: NovaScreen (NVS) Enzymatic Assay for human c-Jun N-terminal Kinases (JNK2) (AID 2283171). A digest of the protocol:
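Cell-free recombinant human JNK2 activity assay; fluorescent substrate and product separated by electrophoretic mobility shift, read 1 h after dosing. Primary duplicate screen at 25 uM; actives run in concentration-response up to 50 uM, relative to DMSO.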

Experiment [5] has as its target Mitogen-activated protein kinase 3 (Homo sapiens) (UniProt P27361). Put plainly: NVS_ENZ_hMAPK3: NovaScreen (NVS) Enzymatic Assay for human Mitogen-Activated Protein Kinase 3 (MAPK 3) (AID 2283177). Summed up: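 Cell-free enzymatic assay with recombinant protein and specific substrate; fluorescence and electrophoretic mobility shift read-out 1 h after dosing. Primary screen duplicate at 25 uM; actives then run in concentration-response up to 50 uM, loss of signal versus DMSO.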

Experiment [6] concerns the target human MET Proto-Oncogene, Receptor Tyrosine Kinase (MET), MET (gene 4233) (UniProt P08581). Briefly: NVS_ENZ_hMet: NovaScreen (NVS) Enzymatic Assay for human MET Proto-Oncogene, Receptor Tyrosine Kinase (MET) (AID 2283180). A digest of the protocol: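 Cell-free MET kinase assay using recombinant protein and fluorescent substrate, with mobility-shift separation; read 1 h after dosing. Primary duplicate at 25 uM; actives in singleton concentration-response to 50 uM maximum. Signal loss versus DMSO.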

Experiment [7] concerns the target human Matrix Metalloproteinase-7 (MMP7), MMP7 (gene 4316) (UniProt P09237). Put plainly: NVS_ENZ_hMMP7: NovaScreen (NVS) Enzymatic Assay for human Matrix Metalloproteinase-7 (MMP7) (AID 2283183). A digest of the protocol: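 Cell-free fluorescence enzymatic assay read 1 h after compound addition, activity loss analyzed against DMSO. Primary duplicate testing at 25 uM; compounds meeting threshold rerun in singleton concentration-response up to 50 uM.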

Experiment [8] concerns the target human Mitogen- and Stress-activated Protein Kinase-1 (Msk1), RPS6KA5 (gene 9252) (UniProt O75582). Put plainly: NVS_ENZ_hMsk1: NovaScreen (NVS) Enzymatic Assay for human Mitogen- and Stress-activated Protein Kinase-1 (Msk1) (AID 2283187). A digest of the protocol:
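Recombinant kinase with fluorescent substrate; product separated by electrophoretic mobility shift, read 1 h after dosing. Screened in duplicate at 25 uM; hits (e.g. ≥30% inhibition) tested in concentration–response up to 50 uM. DMSO baseline.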

The target in experiment [9] is human NIMA (Never In Mitosis Gene A)-Related Kinase 2 (NEK2), NEK2 (gene 4751) (UniProt P51955). Briefly: NVS_ENZ_hNEK2: NovaScreen (NVS) Enzymatic Assay for human NIMA (Never In Mitosis Gene A)-Related Kinase 2 (NEK2) (AID 2283188). Summed up: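 Cell-free NEK2 enzyme activity after 1 h exposure, read by fluorescence with electrophoretic mobility shift separating substrate and product. Primary screen in duplicate at 25 uM; actives then run as concentration series. Loss of signal versus DMSO scored.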

The target in experiment [10] is human p21 Activated Kinase 4 (PAK4), PAK4 (gene 10298) (UniProt O96013). Put plainly: NVS_ENZ_hPAK4: NovaScreen (NVS) Enzymatic Assay for human p21 Activated Kinase 4 (PAK4) (AID 2283189). A digest of the protocol:
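Cell-free recombinant human PAK4 activity assay; fluorescent substrate and product separated by electrophoretic mobility shift, read 1 h after dosing. Initially tested in duplicate at 25 uM, relative to DMSO baseline.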

Experiment [11] deals with human Phosphodiesterase 4A1 (PDE4A1), PDE4A (gene 5141) (UniProt P27815). Put plainly: NVS_ENZ_hPDE4A1: NovaScreen (NVS) Enzymatic Assay for human Phosphodiesterase 4A1 (PDE4A1) (AID 2283191). A digest of the protocol:
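Cell-free recombinant human PDE4A1 with fluorescent substrate; product separated by electrophoretic mobility shift, 1 h. Screened at 25 uM, then up to 50 uM in concentration-response; loss of signal fitted against DMSO.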

The target in experiment [12] is human Matrix Metalloproteinase-1 (MMP1), MMP1 (gene 4312) (UniProt P03956). Put plainly: NVS_ENZ_hMMP1: NovaScreen (NVS) Enzymatic Assay for human Matrix Metalloproteinase-1 (MMP1) (AID 2283181). A digest of the protocol: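 Human MMP1 enzyme activity measured by fluorescence 1 h after dosing, cell-free, with a specific substrate. Screened in duplicate at 25 uM; hits (e.g. 30% inhibition) run in concentration-response up to 50 uM; loss of signal versus DMSO.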
Sequence of human Matrix Metalloproteinase-1 (MMP1), MMP1 (gene 4312) (P03956 whole entry, looked up): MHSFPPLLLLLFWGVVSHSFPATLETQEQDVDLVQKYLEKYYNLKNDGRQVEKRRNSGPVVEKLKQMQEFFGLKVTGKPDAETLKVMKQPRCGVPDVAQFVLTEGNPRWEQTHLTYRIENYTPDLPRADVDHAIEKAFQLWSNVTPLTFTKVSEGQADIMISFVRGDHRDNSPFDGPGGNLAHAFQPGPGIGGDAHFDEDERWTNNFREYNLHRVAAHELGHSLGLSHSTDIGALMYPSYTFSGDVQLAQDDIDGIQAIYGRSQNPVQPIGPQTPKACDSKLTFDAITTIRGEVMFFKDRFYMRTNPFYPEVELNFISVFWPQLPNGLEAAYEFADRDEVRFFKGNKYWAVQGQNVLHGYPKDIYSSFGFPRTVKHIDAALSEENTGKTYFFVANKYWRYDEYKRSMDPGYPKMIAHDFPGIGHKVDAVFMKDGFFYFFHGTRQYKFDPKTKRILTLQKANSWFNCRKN

Experiment [13] deals with human Mitogen-Activated Protein Kinase 1 (MAPK 1), MAPK1 (gene 5594) (UniProt P28482). Put plainly: NVS_ENZ_hMAPK1: NovaScreen (NVS) Enzymatic Assay for human Mitogen-Activated Protein Kinase 1 (MAPK 1) (AID 2283175). Summed up:
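Cell-free recombinant human MAPK1 enzymatic assay, fluorescence/electrophoretic mobility shift read at 1 h; loss of signal vs DMSO. Primary screen in duplicate at 25 uM; actives (e.g. ≥30% inhibition) run as concentration-response up to 50 uM.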

For experiment [14], the target named is human Matrix Metalloproteinase-9 (MMP9), MMP9 (gene 4318) (UniProt P14780). Put plainly: NVS_ENZ_hMMP9: NovaScreen (NVS) Enzymatic Assay for human Matrix Metalloproteinase-9 (MMP9) (AID 2283190).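 Further: cell-free recombinant MMP9 protease activity read by fluorescent substrate signal; active means inhibition seen as loss of fluorescence signal versus DMSO.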 Summed up:
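Screening concentration 25 uM, duplicate wells, then dose series for confirmation. Cell-free enzymatic reaction measured by fluorescence intensity 1 h post-dosing; decreased signal versus DMSO taken as activity.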

Experiment [15] deals with human Insulin Receptor (InsR), INSR (gene 3643) (UniProt P06213). Briefly: NVS_ENZ_hInsR: NovaScreen (NVS) Enzymatic Assay for human Insulin Receptor (InsR) (AID 2283168). A digest of the protocol:
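Fluorescent substrate phosphorylation by recombinant kinase, product resolved by electrophoretic mobility shift, read 1 h after dosing. Screened in duplicate at 25 uM; hits (e.g., 30% inhibition) run in concentration-response to 50 uM; DMSO as baseline.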

Experiment [16] has as its target human Janus Kinase 2 (Jak2), JAK2 (gene 3717) (UniProt O60674). Briefly: NVS_ENZ_hJak2: NovaScreen (NVS) Enzymatic Assay for human Janus Kinase 2 (Jak2) (AID 2283169). A digest of the protocol:
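Cell-free recombinant human JAK2 enzyme activity assay, fluorescence/electrophoretic mobility shift read 1 h after dosing. Screened in duplicate at 25 uM, then concentration-response up to 50 uM; activity as signal loss relative to DMSO.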

Experiment [17] addresses human IkappaB Kinase alpha (IKKa), CHUK (gene 1147) (UniProt O15111). Put plainly: NVS_ENZ_hIKKa: NovaScreen (NVS) Enzymatic Assay for human IkappaB Kinase alpha (IKKa) (AID 2283167). A digest of the protocol:
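Cell-free recombinant human IKKa with fluorescent substrate, product separated by electrophoretic mobility shift; read 1 hour after dosing. Primary screen duplicate at 25 uM, actives then concentration-response up to 50 uM; loss of signal relative to DMSO.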

Experiment [18] concerns the target human MAP Kinase-Activated Protein Kinase 2 (MAPKAPK2), MAPKAPK2 (gene 9261) (UniProt P49137). Briefly: NVS_ENZ_hMAPKAPK2: NovaScreen (NVS) Enzymatic Assay for human MAP Kinase-Activated Protein Kinase 2 (MAPKAPK2) (AID 2283178). Summed up:
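Cell-free recombinant human MAPKAPK2 activity measured by fluorescence with electrophoretic mobility shift separation of substrate and product, 1 hr after dosing. Loss of signal versus DMSO; primary screen at 25 uM, concentration-response up to 50 uM.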

Experiment [19] addresses human Matrix Metalloproteinase-2 (MMP2), MMP2 (gene 4313) (UniProt P08253). Put plainly: NVS_ENZ_hMMP2: NovaScreen (NVS) Enzymatic Assay for human Matrix Metalloproteinase-2 (MMP2) (AID 2283184). Summed up:
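Cell-free recombinant MMP2 activity with a fluorescent substrate, read 1 h after dosing. Primary screen in duplicate at 25 uM; actives then run in concentration series; loss of signal fitted versus DMSO.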

For experiment [20], the target named is Collagenase 3 (Homo sapiens) (UniProt P45452). Put plainly: NVS_ENZ_hMMP13: NovaScreen (NVS) Enzymatic Assay for human Matrix Metalloproteinase-13 (MMP13) (AID 2283182). Summed up: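 Recombinant MMP13 cleaving fluorescent substrate, cell-free, measured 1 h after dosing. Primary duplicate screen at 25 uM; actives tested in concentration-response up to 50 uM; loss of signal relative to DMSO.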

Results filed as inconclusive are left out. Activity calls are given as the source filed them. How the source made its calls: active means hit-call score of the fitted dose curve at least 0.9, where 1 is the maximum; inconclusive means response in the unintended direction; inactive means score below 0.9.

Sequence of human Mitogen-Activated Protein Kinase 1 (MAPK 1), MAPK1 (gene 5594) (P28482 whole entry, looked up): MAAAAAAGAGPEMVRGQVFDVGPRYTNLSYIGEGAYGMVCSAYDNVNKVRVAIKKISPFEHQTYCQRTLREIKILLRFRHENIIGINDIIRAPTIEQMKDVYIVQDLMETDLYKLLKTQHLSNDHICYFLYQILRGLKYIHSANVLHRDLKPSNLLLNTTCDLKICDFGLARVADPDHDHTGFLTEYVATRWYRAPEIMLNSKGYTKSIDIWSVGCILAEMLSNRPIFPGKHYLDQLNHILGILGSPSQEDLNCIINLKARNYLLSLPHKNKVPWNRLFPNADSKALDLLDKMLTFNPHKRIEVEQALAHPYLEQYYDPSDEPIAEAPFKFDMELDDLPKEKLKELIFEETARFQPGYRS
Sequence of human Matrix Metalloproteinase-3 (MMP3), MMP3 (gene 4314) (P08254 whole entry, looked up): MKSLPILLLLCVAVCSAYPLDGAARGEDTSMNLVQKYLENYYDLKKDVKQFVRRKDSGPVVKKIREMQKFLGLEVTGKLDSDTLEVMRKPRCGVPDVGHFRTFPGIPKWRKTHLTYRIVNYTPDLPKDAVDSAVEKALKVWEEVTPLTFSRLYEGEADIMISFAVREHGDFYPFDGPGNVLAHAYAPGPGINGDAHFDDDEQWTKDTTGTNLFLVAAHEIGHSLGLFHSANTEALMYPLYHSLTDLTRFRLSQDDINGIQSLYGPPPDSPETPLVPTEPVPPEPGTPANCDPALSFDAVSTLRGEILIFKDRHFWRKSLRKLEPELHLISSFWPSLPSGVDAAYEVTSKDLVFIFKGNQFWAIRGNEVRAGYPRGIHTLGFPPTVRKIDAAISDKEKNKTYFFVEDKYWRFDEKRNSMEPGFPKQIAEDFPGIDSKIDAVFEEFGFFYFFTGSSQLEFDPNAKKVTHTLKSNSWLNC
Sequence of Glycogen synthase kinase-3 beta (Homo sapiens) (P49841 whole entry, looked up): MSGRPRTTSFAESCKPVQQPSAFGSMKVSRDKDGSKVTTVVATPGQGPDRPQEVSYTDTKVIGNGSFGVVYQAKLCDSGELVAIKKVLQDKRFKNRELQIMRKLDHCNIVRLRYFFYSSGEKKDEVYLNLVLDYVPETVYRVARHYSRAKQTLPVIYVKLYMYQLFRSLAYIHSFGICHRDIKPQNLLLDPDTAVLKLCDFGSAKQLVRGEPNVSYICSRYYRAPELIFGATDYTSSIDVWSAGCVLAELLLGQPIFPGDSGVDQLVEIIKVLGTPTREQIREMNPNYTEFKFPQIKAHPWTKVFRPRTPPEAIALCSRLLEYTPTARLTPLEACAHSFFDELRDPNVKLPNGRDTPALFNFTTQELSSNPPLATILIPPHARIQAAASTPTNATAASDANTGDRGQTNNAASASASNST
Sequence of Mitogen-activated protein kinase 3 (Homo sapiens) (P27361 whole entry, looked up): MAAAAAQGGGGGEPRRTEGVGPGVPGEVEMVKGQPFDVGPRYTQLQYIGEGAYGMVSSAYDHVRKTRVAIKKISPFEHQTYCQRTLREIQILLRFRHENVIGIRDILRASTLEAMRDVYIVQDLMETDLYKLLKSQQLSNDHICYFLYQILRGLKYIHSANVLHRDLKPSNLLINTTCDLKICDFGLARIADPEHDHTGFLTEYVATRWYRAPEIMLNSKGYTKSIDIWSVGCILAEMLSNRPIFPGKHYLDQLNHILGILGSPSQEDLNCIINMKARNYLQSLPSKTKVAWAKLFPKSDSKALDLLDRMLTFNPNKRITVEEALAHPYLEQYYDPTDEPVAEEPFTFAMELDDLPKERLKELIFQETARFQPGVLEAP
Sequence of human Phosphodiesterase 4A1 (PDE4A1), PDE4A (gene 5141) (P27815 whole entry, looked up): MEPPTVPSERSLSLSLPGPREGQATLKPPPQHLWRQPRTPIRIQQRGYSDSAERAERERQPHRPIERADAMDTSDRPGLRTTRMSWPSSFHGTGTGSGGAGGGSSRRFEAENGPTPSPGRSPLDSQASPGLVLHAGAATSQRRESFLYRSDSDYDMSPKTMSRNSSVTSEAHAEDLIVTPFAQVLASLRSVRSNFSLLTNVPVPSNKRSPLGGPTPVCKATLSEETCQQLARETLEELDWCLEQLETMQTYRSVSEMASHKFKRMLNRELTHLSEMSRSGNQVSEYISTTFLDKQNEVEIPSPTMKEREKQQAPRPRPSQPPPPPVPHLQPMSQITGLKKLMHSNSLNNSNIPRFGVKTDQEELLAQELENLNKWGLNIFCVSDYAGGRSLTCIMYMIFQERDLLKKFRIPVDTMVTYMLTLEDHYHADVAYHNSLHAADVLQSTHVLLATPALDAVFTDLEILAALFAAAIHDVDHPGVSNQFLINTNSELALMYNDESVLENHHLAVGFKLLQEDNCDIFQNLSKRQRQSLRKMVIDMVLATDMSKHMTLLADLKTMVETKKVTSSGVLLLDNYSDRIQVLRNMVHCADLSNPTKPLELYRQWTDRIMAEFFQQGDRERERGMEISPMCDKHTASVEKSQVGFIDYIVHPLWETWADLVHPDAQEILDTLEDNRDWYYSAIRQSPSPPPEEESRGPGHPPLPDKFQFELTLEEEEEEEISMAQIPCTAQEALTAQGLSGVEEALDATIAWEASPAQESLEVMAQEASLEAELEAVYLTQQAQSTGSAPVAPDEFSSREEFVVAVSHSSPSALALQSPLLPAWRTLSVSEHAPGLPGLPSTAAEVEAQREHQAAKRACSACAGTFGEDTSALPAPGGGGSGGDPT
Sequence of human Mitogen- and Stress-activated Protein Kinase-1 (Msk1), RPS6KA5 (gene 9252) (O75582 whole entry, looked up): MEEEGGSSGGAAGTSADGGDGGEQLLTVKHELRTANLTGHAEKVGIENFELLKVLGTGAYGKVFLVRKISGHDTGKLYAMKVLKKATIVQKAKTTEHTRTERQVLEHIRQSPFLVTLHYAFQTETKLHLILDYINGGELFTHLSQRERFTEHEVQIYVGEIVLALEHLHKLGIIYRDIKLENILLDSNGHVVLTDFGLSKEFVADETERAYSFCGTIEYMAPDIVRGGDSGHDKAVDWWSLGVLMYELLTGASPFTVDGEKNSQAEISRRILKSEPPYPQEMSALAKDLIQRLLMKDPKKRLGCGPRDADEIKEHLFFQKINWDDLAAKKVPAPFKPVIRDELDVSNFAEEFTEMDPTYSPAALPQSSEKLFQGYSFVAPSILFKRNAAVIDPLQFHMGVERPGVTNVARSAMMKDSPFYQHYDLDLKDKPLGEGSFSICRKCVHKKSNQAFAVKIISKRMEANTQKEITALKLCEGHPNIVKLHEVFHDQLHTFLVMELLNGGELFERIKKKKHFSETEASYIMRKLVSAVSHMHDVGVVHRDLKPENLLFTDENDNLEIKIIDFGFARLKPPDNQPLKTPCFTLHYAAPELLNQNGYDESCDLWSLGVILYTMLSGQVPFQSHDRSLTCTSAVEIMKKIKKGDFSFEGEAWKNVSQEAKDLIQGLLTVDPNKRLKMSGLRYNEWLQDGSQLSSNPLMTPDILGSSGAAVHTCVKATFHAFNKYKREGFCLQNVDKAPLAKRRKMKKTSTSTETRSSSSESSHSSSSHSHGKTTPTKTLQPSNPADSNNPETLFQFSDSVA
Sequence of human p21 Activated Kinase 4 (PAK4), PAK4 (gene 10298) (O96013 whole entry, looked up): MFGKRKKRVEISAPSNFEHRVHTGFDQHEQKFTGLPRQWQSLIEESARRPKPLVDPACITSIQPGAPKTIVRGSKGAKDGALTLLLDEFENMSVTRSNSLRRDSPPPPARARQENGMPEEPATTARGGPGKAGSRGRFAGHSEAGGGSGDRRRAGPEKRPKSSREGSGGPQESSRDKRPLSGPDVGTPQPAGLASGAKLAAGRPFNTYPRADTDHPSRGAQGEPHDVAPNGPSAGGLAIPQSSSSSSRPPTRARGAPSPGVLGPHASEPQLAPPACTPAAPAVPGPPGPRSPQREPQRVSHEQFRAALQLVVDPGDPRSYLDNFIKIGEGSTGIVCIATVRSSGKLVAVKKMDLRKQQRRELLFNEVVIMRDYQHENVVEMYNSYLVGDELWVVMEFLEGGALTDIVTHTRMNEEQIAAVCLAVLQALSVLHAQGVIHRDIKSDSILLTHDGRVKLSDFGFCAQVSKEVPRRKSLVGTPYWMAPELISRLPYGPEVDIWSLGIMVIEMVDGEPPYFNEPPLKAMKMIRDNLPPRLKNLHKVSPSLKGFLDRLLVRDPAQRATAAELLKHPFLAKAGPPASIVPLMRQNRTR

In the case of `Clc1ccc(Cl)c(Cl)c1`, the result in experiment [1] and in experiment [2] was inactive.
With `CCNS(=O)(=O)C(F)(F)C(F)(F)C(F)(F)C(F)(F)C(F)(F)C(F)(F)C(F)(F)C(F)(F)F`, the outcome in experiment [3], in experiment [4], in experiment [5], in experiment [6], in experiment [7] and in experiment [8] was inactive. For the same compound, the outcome in experiment [9], in experiment [10] and in [11] was inactive.
For the compound `Nc1ccc(N=Nc2ccccc2)cc1`, the compound was classed as inactive in experiment [3]. Moreover, in experiment [12], the AC50 is 16.9 µM (active).
On to `COC(=O)Nc1nc2ccccc2[nH]1`, for which the AC50 in [13] is 46.7 µM (active).
On to `O=[N+]([O-])c1ccc(Oc2ccc(Cl)cc2Cl)cc1`, for which the compound was called inactive in [13], in experiment [12] and in [14].
As to `Nc1ccc(Cc2ccc(N)cc2)cc1`, the compound was called inactive in experiment [3].
In the case of `CC(O)CCO` (stereo not given), the compound was called inactive in [3].
Take `CCCCCCCCCCCCCN1CC(C)OC(C)C1` (stereo not given): in experiment [15], the call was inactive.
For the compound `COc1cc(C=O)cc2c1[C@H](COC(N)=O)[C@]1(OC(C)=O)ON2C[C@H]2[C@@H]1N2C(C)=O`, the AC50 in experiment [16] is 0.00608 µM (active). Further, the compound was called inactive in experiment [5] and in experiment [10].
For the compound `CCN(CC)N=O`, the call in experiment [3], in experiment [17], in experiment [18] and in experiment [8] was inactive.
For the compound `CN(C)C(=O)Nc1ccc(Cl)cc1`, the call in [1], in experiment [13] and in [2] was inactive. Besides, in [19], the AC50 was 17.9 µM (active).
As for `c1ccc(NNc2ccccc2)cc1`, the call in experiment [1] was inactive.
For the compound `Cc1ccc([N+](=O)[O-])cc1`, the call in experiment [3] was inactive.
In the case of `CN(C)[C@@H]1C(=O)C(C(N)=O)=C(O)[C@@]2(O)C(=O)C3=C(O)c4c(O)cccc4[C@@](C)(O)[C@H]3C[C@@H]12`, the AC50 in [3] is 25 µM (active). In addition, the compound was called inactive in experiment [20] and in [2].
Regarding `O=[N+]([O-])C(Br)(CO)CO`, the compound was classed as inactive in experiment [3] and in [6].
With `CCN(CC)CCO`, the result in experiment [3] was inactive.
As for `CN(C)c1ccccc1`, in experiment [3], the call was inactive.
Regarding `CN(C)c1ccc(C(=O)c2ccc(N(C)C)cc2)cc1`, the outcome in [3] and in experiment [11] was inactive.
On to `OCCCl`, for which the result in experiment [3] was inactive.
The same measure, in the same setting: with `CCOC(=O)[C@]1(c2ccccc2)Oc2ccccc2[C@@H]1N` the entry was “inactive”.
For `Cc1cccc(N)c1N`, in experiment [3], the AC50 is 27.9 µM (active).
